Bioassay records as filed in PubChem.
Shiga toxin inh: blocks Shiga toxin action in Vero cells. inhibition, % at 38.7 µM. AID 2315. 9.2% of 290,000 active. Vero cells, Shiga toxin protein synthesis inhibition reporter; in the data active means inhibition mostly above about 28%, no sharp cut-off; inactive means mostly below about 43%; further: 0% is about no effect
CHX counter: counter-screen for Shiga toxin inhibitors: cycloheximide protein synthesis inhibition. max response, %. cell reporter, cycloheximide protein synthesis inhibition counterscreen. AID 2314. 12% of 300,000 active; in the data active means max response mostly above about 13%, no sharp cut-off; inactive means mostly below about 14%; further: read at 38.3 µM for the half of the compounds with a filed dose; 0% is about no effect
Pf growth 96h: P. falciparum growth inhibition at 96 hours. P. falciparum luciferase reporter growth, 96 h. Potency, µM (top dose mostly 28.7 µM), without a hit: at the highest dose activity change, negative = inhibition, most hits filed as inhibitors. 6.9% of 320,000 active; further: potency means the concentration at half of the fitted maximal effect; on the % scale 0 is the no-effect control and ±100 the full control effect
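Two parasite generations (96 h, 37 C, 5% CO2) of compound exposure in infected erythrocytes (0.05% parasitemia, 2% hematocrit). Luciferase-reporter P. falciparum; decreased luminescence indicates inhibited growth, aimed at apicoplast-acting delayed death.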
LmPK inhibitor: LmPK (Leishmania mexicana) enzyme inhibition. Q27686. purified LmPK, Kinase-Glo ATP luminescence, 1 h. Potency, µM (highest dose often 57.5 µM), for the others: top-dose activity change, negative = inhibition, most hits filed as inhibitors. 0.37% of 290,000 active; further: potency means the concentration at half of the fitted maximal effect; on the % scale 0 is the no-effect control and ±100 the full control effect
Target sequence (Q27686 whole entry, looked up): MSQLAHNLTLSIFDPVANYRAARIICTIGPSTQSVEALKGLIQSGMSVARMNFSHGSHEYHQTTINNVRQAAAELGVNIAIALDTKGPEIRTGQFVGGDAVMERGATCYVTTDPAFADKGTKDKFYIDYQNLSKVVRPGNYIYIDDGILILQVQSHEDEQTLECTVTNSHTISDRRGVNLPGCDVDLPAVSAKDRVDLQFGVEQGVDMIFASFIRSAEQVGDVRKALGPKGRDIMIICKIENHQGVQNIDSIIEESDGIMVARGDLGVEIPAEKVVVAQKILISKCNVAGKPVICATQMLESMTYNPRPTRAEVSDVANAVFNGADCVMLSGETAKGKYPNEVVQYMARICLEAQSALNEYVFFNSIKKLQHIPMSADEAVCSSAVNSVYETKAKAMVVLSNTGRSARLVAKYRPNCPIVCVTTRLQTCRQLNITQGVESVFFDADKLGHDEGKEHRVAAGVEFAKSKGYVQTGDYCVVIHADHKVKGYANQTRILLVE
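In 50 mM imidazole pH 7.2 with 7 mM MgCl2, LmPK (0.1 nM) turned over PEP (0.5 mM) and ADP (0.1 mM) for 1 h at room temperature. Luciferase read-out of ATP.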
Pf growth 48h: inhibits P. falciparum growth in the first generation, 48 h; P. falciparum luciferase growth in erythrocytes, 48 h; Potency, µM (highest dose often 28.7 µM), for the others: at the highest dose activity change, negative = inhibition, actives largely listed as inhibitors; 5.9% of 310,000 active; further: potency means the concentration at half of the fitted maximal effect; on the % scale 0 is the no-effect control and ±100 the full control effect
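Luciferase-expressing P. falciparum in infected erythrocytes (2% hematocrit, 0.1% parasitemia final) in RPMI 1640/0.5% Albumax were exposed to compound for 48 hours at 37 C, 5% CO2; growth read as luminescence.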
* marks the source's active call; other numbers are inactive results; i = inactive; ? = inconclusive; nt = not tested or not shown; [ ] = remark or other dose. Compounds with a hit are over-represented: about 22% of the library has one in this group of screens. Unless noted, the call rests on the fitted dose curve; in most records, active means well fitted inhibition curve with a large enough effect; inconclusive means small, poorly fitted or top-dose-only effect, or another doubt; inactive means no such curve, though single readings can be large or run the other way.

SMILES	Shiga toxin inh	CHX counter	Pf growth 96h	LmPK inhibitor	Pf growth 48h
Cn1nnnc1Sc1ncnc2scc(-c3ccc(Cl)cc3)c12	nt	nt	3.7µM*	nt	6.6µM*
CCOC(=O)CSc1nc(C)c2ccccc2n1	67	11*	nt	-5%	14%
CCn1ncc(/C=C/C(=O)NCc2cnn(C)c2C)c1C	3	-4	12%	0%	4%
CCC(C)Sc1cccc(-c2nc3ccc(C)cn3c2NC2CCCCC2)c1 (configuration not stated)	nt	nt	13µM*	nt	8.3µM*
O=C(CSc1ncnc2c1sc1ccccc12)Nc1ccc(Br)cc1	-6	-2	13µM*	0%	-2%
CN(C)c1ccc(/C=C/c2nc3ccccc3c(=O)[nH]2)cc1	39*	34*	32%	-16%	-52%
CC(C)Oc1cccc(C(=O)Nc2ccc(CN3CCOCC3)cc2)c1	18	16*	nt	2%	0%
CCOc1ccc(/C=N/Nc2ccccn2)cc1	70*	34*	7%	?	i
O=C(NCc1ccccc1C(F)(F)F)C1CC(c2ccccc2[N+](=O)[O-])=NO1 (configuration not stated)	-7	-3	71%	3%	13%
COc1ccccc1CNC(=O)c1cc2c(s1)CS(=O)(=O)C2	-14	2	i	5%	-3%
NC(=O)CC(NC(=O)Cc1cccc2ccccc12)c1ccc(N2CCN(c3ccccn3)CC2)c([N+](=O)[O-])c1 (configuration not stated)	2	6	10%	0%	-15%
CC(C)CC1NC(=O)C(CCCN)NC(=O)C(C(C)C)NC(=O)C2CCCN2C(=O)C(Cc2ccccc2)NC(=O)C(CC(C)C)NC(=O)C(CCCN)NC(=O)C(C(C)C)NC(=O)C2CCCN2C(=O)C(Cc2ccccc2)NC1=O (configuration not stated)	nt	nt	2.4µM*	nt	-99%
Cn1ncc(Cl)c1C(=O)Nc1nc2ccc(Cl)cc2s1	56*	66*	8%	-25%	137%
CC1Cc2ccccc2N1C(=O)COc1ccc2c(c1)OCO2 (configuration not stated)	74*	34*	-3%	-6%	13%
Cc1ccc(C(=O)N/N=C\c2ccc([N+](=O)[O-])o2)cn1	13	5	1.9µM*	3%	3.7µM*
COc1ccc(NC(=O)CSc2nnc(-c3cc(C)[nH]n3)n2N)cc1	-8	0	?	4%	-17%
COc1ccc(-c2csc(N3CCN(S(=O)(=O)c4ccc5c(c4)NC(=O)CO5)CC3)n2)cc1	-3	-4	12µM*	3%	8.3µM*
C/C(=N\NC(=O)c1ccco1)c1cc2ccccc2o1	95*	58*	-26%	3%	80%
O=C(Nc1ccnn1C1CCN(C(=O)c2ccc(Cl)cc2)CC1)C1CC1	-8	3	17%	-4%	42%
COc1cc2c(cc1OC)CN(C(=O)c1nn(Cc3ccccc3)c(=O)c3ccccc13)CC2	nt	nt	?	nt	10µM*
Cc1ccc(C2c3c(oc4cc(C)c(C)cc4c3=O)C(=O)N2CCCN2CCOCC2)cc1 (configuration not stated)	-4	-2	?	2%	5.2µM*
CCN(CC)C(=O)c1cnn(-c2ccccc2)c1NC(=O)c1ccccc1F	-7	-1	0.93µM*	5%	-12%
CCC(=O)N1CCN(c2ccccc2NC(=O)c2cccs2)CC1	1	-2	?	-5%	-10%
CCC(=O)Nc1ccccc1C(=O)OCC(=O)c1ccccc1	89*	20*	i	0%	329%
CCOC(=O)C1=C(C)NC(C)=C(C(=O)OCC)C1c1ccc(Br)o1	-2	-5	12µM*	4%	?
SMILES	Shiga toxin inh	CHX counter	Pf growth 96h	LmPK inhibitor	Pf growth 48h
CC(Cc1ccccc1)C(=O)NCc1nc2ccccc2s1 (configuration not stated)	30*	19*	10%	1%	57%
Oc1ccc2ccccc2c1C=NCc1ccccc1	-3	7	13µM*	-21%	?
CC(=O)c1c(C)[nH]c(C(=O)OCC(=O)c2ccc(C)s2)c1C	nt	nt	97%	nt	103%
Cc1ccc(S(=O)(=O)N2CCC(C(=O)NNS(=O)(=O)c3ccc(Cl)cc3)CC2)cc1	-7	-4	49%	3%	32%
Cc1ccc(CSCC(=O)Nc2ccc3c(c2)OCO3)cc1	57*	21	-100%	1%	nt
COc1cccc(NC(=O)NCCCCc2ccccc2)c1	24	31*	?	-2%	6%
O=C(N/N=C/c1ccc2c(c1)OCO2)c1ccc(NC(=O)c2ccccc2Cl)cc1	25	12	-13%	-4%	?
COc1ccc(C2CC(c3ccc4ccccc4c3)=NN2C(=O)CSc2ncccn2)cc1 (configuration not stated)	43*	15*	10µM*	1%	?
COc1ccc(/C=N/NC(=O)c2cccc(NC(=O)c3ccc(Cl)cc3)c2)c(OC)c1	31*	12	18%	3%	9%
Cc1cc(NCc2ccccc2)c2ccccc2n1	-8	-2	?	-1%	3.3µM*
COCCNC(=O)C(c1ccc(F)cc1)N(Cc1ccccc1)C(=O)CCC(=O)Nc1ccccn1 (configuration not stated)	-18	-5	-2%	7%	3%
COC(=O)c1ccccc1OCC(=O)NC1CCCCC1	132*	27*	nt	2%	19%
COc1ccc(N2CCN(C(=O)c3cccnc3)CC2)c([N+](=O)[O-])c1	-7	-1	25%	-3%	9%
Cc1cc2cc(C)c3nnc(SCC(=O)Nc4ccc(S(=O)(=O)N5CCCCC5)cc4)n3c2cc1C	11	-1	?	2%	-16%
C=C(C)C1CC=C(C)/C(=N\NC(=O)CNc2cccc3ccccc23)C1 (configuration not stated)	-7	1	?	-3%	5%
C/C(=N\Nc1ccc(S(=O)(=O)N2CCOCC2)cc1[N+](=O)[O-])C(C)C	7	-1	?	1%	-9%
CCOC(=O)C1=C(C)N(C)C(=O)NC1c1c(O)ccc2ccccc12 (configuration not stated)	6	1	-21%	3%	nt
O=C(O)CC1(CC(=O)Nc2ccc3ccccc3c2)CCCCC1	3	-3	-23%	1%	nt
COc1ccccc1NC(=O)CSc1nc(O)cc(=O)n1C	-19	-3	nt	-1%	-17%
CC(=O)c1ccc(N2CCN(C(=O)c3cccs3)C(C)C2)c(F)c1 (configuration not stated)	-11	-2	179%	-5%	0%
Cc1cccc(N=C2NC(=O)/C(=C/c3cccnc3)S2)c1C	-24	0	?	1%	13µM*
CCC(C)(C)c1ccc2c(c1)C(=O)c1ccccc1C2=O	37*	62*	?	-19%	222%
Fc1ccccc1CNc1ccc(Cl)cc1	50*	28*	3%	-7%	?
COc1ccc(-n2c(=O)c3ccccc3n(Cc3cccc(C)c3)c2=O)cc1OC	19	-7	-24%	0%	-3%
CO[C@@H]1[C@@H]2OP(=O)(O)OC[C@H]2O[C@H]1n1c(Sc2ccc(Cl)cc2)nc2c(N)ncnc21	-19	1	nt	nt	nt
